Test results published in PubChem BioAssay AID720706 (Broad Institute, 2013).
Values joined by “and” are separate entries in the source; they are usually repeats but may differ in a detail not shown here. Equal entries are not always repeated. Hit rate of the full screen: of about 350,000 compounds, about 5,500 (1.6%) were called active.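 How the source made its calls: active means significant combined selectivity score with lowered wild-type GFP, culture density cut under 30%, mutant RFP and density less affected; inactive means any of these conditions unmet.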 The list comes from a sample in which actives are over-represented; it also holds similar structures and randomly drawn compounds.

Test: reduced GFP signal of wild-type E. coli, primary screen, bacterial rRNA inhibitor project, GFP/RFP fluorescence, OD600, single point (AID 720706)
Conditions: E. coli WT GFP vs humanized-ribosome RFP mutants, 24 h; GFP signal change (wild-type ribosome): stronger effect = lower value, DMSO median 0, no signal -100; OD600 change: measured here: OD600 growth, DMSO median 0, no signal -100; RFP signal change: measured here: RFP humanized mutant strains, DMSO median 0, no signal -100, concentration not given here

Structure (SMILES) | GFP signal change (wild-type ribosome) | OD600 change | RFP signal change
CN1CCN(CCNC(=O)Nc2ccc([N+](=O)[O-])cc2)CC1 | 3.04% (inactive) | -6.09% | -2.6%
CO[C@@H]1CN(C)C(=O)c2cc(NC(=O)C3CCCCC3)ccc2OC[C@@H](C)N(C(=O)Nc2ccc(C(F)(F)F)cc2)C[C@H]1C | -0.109% (inactive) and 1.77% (inactive) | 2.19% and -2.79% | 2.17% and 2.36%
CCOC(=O)CNC(=O)/C(=C\c1ccc(F)cc1)NC(=O)c1ccccc1 | 7.79% (inactive) | 7.99% | -0.754%
C[C@H](O)C#Cc1cnc2c(c1)C(=O)N([C@H](C)CO)C[C@H](C)[C@@H](CN(C)C(=O)Nc1ccc(F)cc1)O2 | 1.18% (inactive) | 9.67% | -3.38%
O=S(=O)(NCC[C@H]1CC[C@@H](NS(=O)(=O)c2ccccc2Cl)[C@@H](CO)O1)c1ccc(Cl)cc1 | -2.84% (inactive) | -5.01% | 0.345%
COc1ccc(-c2cc3nc(NCCOc4ccccc4)ccn3n2)cc1 | -7.79% (inactive) | -16.3% | 16.5%
CN(CC(=O)NCc1cccnc1)S(=O)(=O)c1cc(Cl)ccc1Cl | 5.23% (inactive) | -2.3% | -0.601%
Cc1ccc(S(=O)(=O)N2CC(=O)Nc3ccccc32)cc1C | -32.4% (active) | -6.68% | 4.37%
C[C@H](CO)N1C[C@H](C)[C@H](CN(C)S(C)(=O)=O)Oc2ncc(C3=CCCC3)cc2C1=O | 4.58% (inactive) | 6.67% | -1.55%
COc1ccccc1-c1cnc2c(c1)C(=O)N([C@@H](C)CO)C[C@@H](C)[C@@H](CN(C)C(=O)c1cccnc1)O2 | 4.96% (inactive) | -0.255% | -1.54%
CC(NC(=O)c1ccco1)c1ccc2c(c1)OCO2 (centres undefined) | -0.41% (inactive) | 4.91% | -2.06%
Cc1ccc(-c2ccc([C@H]3[C@H](CO)N4C(=O)CN(S(=O)(=O)c5cccc(F)c5)C[C@@H]34)cc2)cc1 | -2.35% (inactive) | -0.94% | 0.984%
Cc1ccc(S(=O)(=O)CCC(=O)OCc2ccccc2)cc1 | 0.84% (inactive) | 1.2% | 2.56%
CCN(CC)CCn1c2c(c(SCC(=O)Nc3nc4ccccc4s3)nc1=O)CCCC2 | -8.54% (inactive) | -9.96% | 4.44%
O=C(Nc1ccccc1)Oc1cccc2cccnc12 | 7.63% (inactive) | 14.2% | 1.55%
O=C(NC(=S)NC1CCS(=O)(=O)C1)c1cccc([N+](=O)[O-])c1 (centres undefined) | 3.91% (inactive) | 8.03% | -1.87%
CC(C)c1ccc(NS(=O)(=O)c2cn(C)c(=O)n(C)c2=O)cc1 | 4.95% (inactive) | 14.4% | -3.23%
CCCCNC(=O)C1(O)c2ccccc2NC(=O)N1c1ccc(Cl)cc1 (centres undefined) | -25.8% (active) | -20.4% | 0.114%
C[C@@H]1CN([C@@H](C)CO)S(=O)(=O)c2ccc(-c3cccc(C(=O)N(C)C)c3)cc2O[C@@H]1CN(C)C(=O)Nc1ccccc1 | -9.2% (inactive) | -5.97% | -2.53%
OCCN(Cc1ccccc1)Cc1ccc(Cl)cc1 | -23% (active) | -9.66% | 0.44%
O=C(N[C@@H]1C=C[C@H](CC(=O)N2CCOCC2)O[C@H]1CO)c1ccccn1 | 4.32% (inactive) | 4.06% | 0.272%

Structure (SMILES) | GFP signal change (wild-type ribosome) | OD600 change | RFP signal change
O=C(CC1CC1)N1[C@@H](CO)[C@H](c2ccccc2)C12CN(Cc1cccnc1)C2 | 1.16% (inactive) | -2.09% | 1.37%
CCn1c(O)c(N=NC(=O)c2cccc(S(=O)(=O)N3CCCCC3)c2)c2ccccc21 | -23.6% (active) | -16.1% | -4.79%
CS(=O)(=O)Nc1ccc2c(c1)[C@@H]1C[C@H](CC(=O)NCc3ccccn3)O[C@@H](CO)[C@@H]1O2 | 2.36% (inactive) | -0.375% | 1.41%
Cc1cc(C)c2c(-c3ccc(F)cc3)c(C#N)c(=O)n(C)c2n1 | 2.75% (inactive) | 5.62% | -1.52%
COc1cccc(CNC(=O)C2CCCN(c3ncnc4c3nc3n4CCCCC3)C2)c1 (centres undefined) | -0.749% (inactive) | 3.87% | -0.866%
CN1[C@@H]2c3ccc(-c4ccc(F)cc4)c(=O)n3C[C@H]1[C@H](CO)[C@H]2C(=O)NC1CCC1 | 0.894% (inactive) | -1.58% | -1.53%
O=C(/C=C/c1ccc(Cl)cc1)N1CCN(c2ccccc2[N+](=O)[O-])CC1 | -31% (inactive) | -42.6% | -26.6%
Cc1noc(C)c1S(=O)(=O)Nc1ccc2c(c1)C(=O)N([C@H](C)CO)C[C@H](C)[C@H](CN(C)C(=O)CCC(F)(F)F)OCCCC[C@H](C)O2 | -2.98% (inactive) | -4.46% | 0.03%
Cc1n[nH]c(C)c1S(=O)(=O)N1CCCC(C(=O)Nc2ccc(Br)cc2)C1 (centres undefined) | -18.5% (active) | -8.94% | 2.17%
CN(c1ccccc1)S(=O)(=O)c1ccc(C(=O)NCc2cccnc2)cc1 | -0.96% (inactive) | -21.8% | 0.05%
C[C@@H]1CN([C@@H](C)CO)C(=O)CCCn2nncc2CO[C@H]1CN(C)Cc1ccc(C(F)(F)F)cc1 | -3.59% (inactive) and 7.37% (inactive) | -1.83% and 9.18% | 2.44% and -0.538%
Cc1ncoc1C(=O)NCCC(c1ccccc1)c1ccccc1 | -22.1% (active) | -9.13% | 0.235%
Cc1noc(C)c1S(=O)(=O)Nc1ccc2c(c1)C(=O)N([C@@H](C)CO)C[C@@H](C)[C@@H](CN(C)C)O2 | 5.72% (inactive) | -2.97% | -0.906%
O=C([C@@H]1[C@@H](CO)[C@@H]2Cn3c(ccc(C4=CCCCC4)c3=O)[C@H]1N2Cc1nccs1)N1CCCCC1 | -2.47% (inactive) | 3.59% | 1.3%
COc1ccc(-c2ccc3c(c2)[C@H]2[C@H](CCN2C(=O)C2CCOCC2)[C@H](CO)N3C)cc1 | -4.42% (inactive) | -4.78% | -1.56%
C[C@H](CO)N1C[C@H](C)[C@@H](CN(C)C(=O)Nc2cccc(F)c2)OCc2ccccc2-c2ccccc2C1=O | -0.679% (inactive) | -1.43% | 0.291%
O=C(NCCS(=O)(=O)N1CCN(c2ccccc2F)CC1)c1ccc(Br)o1 | -32% (active) | -25.8% | -5.03%
N#C[C@@H]1[C@H](c2ccccc2)[C@H](CO)N1C(=O)CN1CCOCC1 | 13.7% (inactive) | 21.2% | 0.395%
Cc1cccc(NS(=O)(=O)c2ccc(-c3cnc(C4CC4)o3)cc2)c1 | -8.12% (inactive) | -53.1% | 16.8%
O=C(NCCCN1CCOCC1)c1ccc([N+](=O)[O-])cc1[N+](=O)[O-] | 7.34% (inactive) | 6.35% | -0.35%
C=CCOc1ccc(/C=C2\SC(=S)N(CCC(=O)O)C2=O)cc1 | -32.4% (active) | -18.9% | -4.79%

Structure (SMILES) | GFP signal change (wild-type ribosome) | OD600 change | RFP signal change
CN(C)CCCNC(=O)C[C@H]1C=C[C@@H](NC(=O)Cc2cccnc2)[C@H](CO)O1 | -1.21% (inactive) | 6.35% | -1.98%
C[C@H](NC(=O)N(C)C[C@@H]1OCc2ccccc2-c2ccccc2C(=O)N([C@H](C)CO)C[C@@H]1C)c1ccccc1 | -0.824% (inactive) | 6% | -2.69%
COc1ccccc1N1CCN(C(=O)c2cc3c(-c4ccc(Cl)cc4)nn(C)c3s2)CC1 | 0.925% (inactive) | 11.2% | 2.25%
COc1ccc(-c2n[nH]c3c2CN(C(=O)c2ccc(F)cc2)CC3)cc1 | -24% (active) | -10.1% | -0.0738%
COc1ccc(CC2(CO)CCN(Cc3cnn(C)c3)CC2)cc1 | 25.9% (inactive) | 13% | 1.82%
COc1ccccc1N1CCN(Cc2cc(OC)c3c(c2)OCO3)CC1 | -2.5% (inactive) | -4.28% | -3.78%
S=C(NCc1ccco1)Nc1ccc2c(c1)OCCO2 | 9.78% (inactive) | 8.22% | -0.482%
C[C@H](O)C#Cc1cnc2c(c1)C(=O)N([C@@H](C)CO)C[C@@H](C)[C@@H](CN(C)C(=O)Cc1ccccn1)O2 | 7.53% (inactive) | 12.6% | -0.505%
CN(C)Cc1cn(CC[C@H]2CC[C@H](NS(=O)(=O)c3ccccc3)[C@@H](CO)O2)nn1 | -1.38% (inactive) | 8.8% | -1.73%
C[C@@H]1CN([C@H](C)CO)C(=O)c2cccc(NC(=O)Nc3ccc(F)cc3)c2O[C@@H]1CN(C)C(=O)Nc1ccc(C(F)(F)F)cc1 | -3.92% (inactive) | -1.07% | -2.09%
Cc1noc(C)c1NC(=O)Nc1ccc2c(c1)C(=O)N([C@H](C)CO)C[C@@H](C)[C@@H](CN(C)Cc1ccncc1)OCCCC[C@H](C)O2 | 0.824% (inactive) | 10.7% | -1.14%
COc1ccc(CN(C)C[C@@H]2Oc3ccc(NS(=O)(=O)c4cn(C)cn4)cc3C(=O)N([C@@H](C)CO)C[C@H]2C)cc1 | -0.89% (inactive) | 10.2% | -0.875%
Cc1c(C(=O)NCC2CCCO2)sc2nc(-c3ccccc3)cn12 (centres undefined) | -4.79% (inactive) | -21.2% | -7.98%
C[C@@H]1CN([C@@H](C)CO)S(=O)(=O)c2ccc(Br)cc2O[C@H]1CN(C)S(=O)(=O)c1ccccc1 | -30.9% (inactive) | -59.2% | 14%
O=C(CCNC(=O)c1ccc(Br)cc1)Nc1cccc(S(=O)(=O)N2CCCCC2)c1 | -12.3% (inactive) | -43.3% | 1.03%
COc1ccc(NC(=O)CN(C)S(=O)(=O)c2ccccc2)cc1OC | -21.4% (active) | -15.8% | 5.68%
CCc1ccc(NC(=O)N2CCc3ccccc3C2)cc1 | -10.5% (inactive) | -10.6% | -3.21%
C[C@@H]1CN([C@H](C)CO)C(=O)Cc2cc(NC(=O)Cn3cnnn3)ccc2O[C@@H]1CN(C)S(=O)(=O)c1ccc(F)cc1 | 4.41% (inactive) | -2.05% | 0.611%
Cc1cc(-c2ccc(C)c(S(=O)(=O)NC(C)Cc3ccco3)c2)on1 (centres undefined) | -34.9% (active) | -21.1% | 0.997%
COc1ccc(C#Cc2ccc([C@@H]3[C@H](CO)N4C(=O)CN(C(C)=O)C[C@@H]34)cc2)cc1 | -2.96% (inactive) | -13.2% | -2.12%
Cc1ccc2c(c1)C1C[N+](C)(CC(=O)c3ccccc3)CCC1N2C(=O)c1ccccc1Cl (centres undefined) | -33.1% (active) | -36.3% | 20.4%
